Values joined by “and” are separate entries in the source; they are usually repeats but may differ in a detail not shown here. Equal entries are not always repeated. For some assays here: Results with a measured potency or affinity are listed apart. Active and inactive are the calls of the source. Rule as the data show it, unless noted: active = parasite load remaining mostly below about 12% (no sharp cut-off); inactive = mostly above about 10%.
How the values were obtained:
[1] = polyglutamine-triggered caspase-3 activation inhibitors, cell-based (AID 1583); settings: polyglutamine-induced caspase-3 activation, cell assay; stronger effect = higher value;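 tested at 10 µM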
[2] = suppressors of polyQ aggregation in yeast, 75Q-TubU reporter (AID 1593); settings: Yeast 75Q polyglutamine aggregation reporter
[3] = rescue of polyQ-huntingtin neuronal dysfunction in worms, whole organism, C. elegans mechanosensory neurons, N-terminal huntingtin (AID 1599); settings: touch response, stronger effect = higher value
[4] = inhibitors of mitochondrial cytochrome c release, biochemical, purified mitochondria (AID 1603); settings: stronger effect = lower value;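 also: mouse liver mitochondria challenged with calcium chloride; signal normalized to the plate average as 100%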
[5] = inhibitors of polyQ protein aggregation (AID 1604); settings: polyglutamine-induced protein aggregation inhibition assay; stronger effect = higher value; tested at 2.5 µM
[6] = enhancers of glutamate uptake in motor neurons, MN-1 cell line (AID 1612); settings: MN-1 motor neuron cells, stronger effect = higher value;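 also: tested at 1 µM final; 0% = mean of DMSO vehicle wells on each plate; positive means more glutamate uptake than control and negative means less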
[7] = reducers of polyQ inclusions in PC12 cells, cell-based, NGF-treated PC12, GFPQ80 (AID 1614); settings: PC12 NGF-treated GFP-polyQ80 inclusion reduction;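 also: lower means fewer inclusions and 0 means no inclusions at all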
[8] = suppressors of polyglutamine aggregation in yeast, 75Q-TubH (AID 1616); settings: S. cerevisiae 75Q-TubH polyglutamine aggregation suppression; stronger effect = higher value
[9] = liver-stage malaria parasite growth inhibition, primary screen, cell-based, HepG2, luciferase luminescence, HepG2 viability (AID 624349);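 also: 100% = mean of DMSO negative control wells on the same plate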; settings: P. berghei liver stage in HepG2, luciferase luminescence, concentration not given here; parasite load remaining: stronger effect = lower value; viability: measured here: HepG2 viability without parasites
[10] = differential killing of epithelial or mesenchymal cells, primary screen, imaging, PC-3E GFP, TEM4-18 mCherry, co-culture (AID 1345086;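 active = compounds killing one labelled cell type while sparing the other, by normalised counts and ratio limits, not self-fluorescent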;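 as to all read-outs here: cells exposed to compound for 72 h before imaging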;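 as to red/green cell ratio (normalised): normalised mesenchymal count divided by normalised epithelial count so high means epithelial killing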); settings: imaging cell counts, at 1 µM; for red/green cell ratio (normalised): actives lie on both sides, counts scaled to control wells, 1 = unselective
[11] = sensitizers of A549 cells to miR-34 induction, primary screen, imaging, A549 dox-inducible miR-34, nuclei and caspase counts (AID 1347080;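 active = compounds whose cell count with miR-34 switched on is under 0.7 times the count with it off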); settings: A549 miR-34 inducible, Hoechst nuclei count, 48 h
[12] = measured here: epithelial PC-3E GFP cell survival
[13] = measured here: mesenchymal TEM4-18 mCherry cell survival
[14] = stronger effect = lower value, cell number ratio, induced over uninduced
[15] = measured here: relative caspase fold change +Dox/-Dox
[16] = measured here: total cells with miR-34 induction, stronger effect = lower value
[17] = measured here: total cells without miR-34 induction

Row | SMILES | inhibition [1] [%] | score [2] | rescue above control [3] | cytochrome c release ratio [4] | inhibition of aggregation [5] [%] | glutamate uptake change [6] [%] | inclusion score [7] | aggregation suppression score [8] | parasite load remaining [9] | viability [9] | red/green cell ratio (normalised) [10] | normalised cell number [10, 12] | normalised cell number [10, 13] | fold change [11, 14] | fold change [11, 15] | cell count [11, 16] | cell count [11, 17]
1 | Cc1onc(-c2ccccc2)c1C(=O)NC1C(=O)N2[C@@H]1SC(C)(C)[C@@H]2C(=O)O (some centres undefined) | 7.8 | 1.09 | 17.4 | 0.85 | -11.1 | -21.8 | 2 | 1.34 | 86.3% (inactive) and 60.5% (inactive) | 72.2% and 86.2% | 0.97 (inactive) | 1.16 | 1.12 | 0.832 (inactive) | 1.09 | 11300 | 13500
2 | CCC(=O)O[C@]1(C(=O)CCl)[C@@H](C)CC2C3CCC4=CC(=O)C=C[C@]4(C)[C@@]3(F)[C@@H](O)C[C@@]21C (some centres undefined) | -7.85 | 0.96 | 0.61 | 1.1 | 51 | 19.7 | 2 | 1.08 | 202% (inactive) and 73.8% (inactive) | 86% and 95.6% | 1.11 (inactive) | 1.12 | 1.25 | 0.913 (inactive) | 3.26 | 7630 | 8360
3 | NC(=O)c1cc[n+](CC2=C(C(=O)O)N3C(=O)C(NC(=O)C(c4ccccc4)S(=O)(=O)[O-])C3SC2)cc1 (centres undefined) | -4.99 | 0.99 | -3.36 | 0.92 | 24.1 | -27.4 | 2 | 1.42 | 51% (inactive) | 86.8% | 0.99 (inactive) | 1.08 | 1.07 | 0.877 (inactive) | 3.65 | 11600 | 13200
4 | CC(=O)O[C@]1(C(C)=O)CCC2C3C=C(Cl)C4=CC(=O)[C@@H]5C[C@@H]5[C@]4(C)C3CC[C@@]21C (some centres undefined) | 22.9 | 0.66 | -6.61 | 1.14 | 61 | 14.6 | 1 | 0.413 | 90.2% (inactive) and 39.4% (inactive) | 70.9% and 86.5% | 0.81 (inactive) | 1.12 | 0.91 | 0.907 (inactive) | 1.85 | 11200 | 12400
5 | CC(=O)OCC(=O)[C@@]12OC3(CCCC3)O[C@@H]1CC1C3CCC4=CC(=O)C=C[C@]4(C)[C@@]3(F)[C@@H](O)C[C@@]12C (some centres undefined) | 11.1 | 0.65 | -4.49 | 0.91 | 31.4 | 27.2 | 2 | 0.855 | 189% (inactive) and 59% (inactive) | 84% and 96.4% | 1.04 (inactive) | 1.4 | 1.46 | 0.917 (inactive) | 2.86 | 7510 | 8190
6 | CC1(C)O[C@@H]2CC3C4C[C@H](F)C5=CC(=O)CC[C@]5(C)C4[C@@H](O)C[C@]3(C)[C@]2(C(=O)CO)O1 (some centres undefined) | 6.64 | 1.49 | 7.14 | 1.08 | 66.7 | 17 | 2.5 | 0.898 | 151% (inactive) and 47.9% (inactive) | 68.8% and 102% | 1.21 (inactive) | 1.17 | 1.42 | 0.854 (inactive) | 2.6 | 7720 | 9050
7 | CC(=O)OCC(=O)[C@@]1(O)CCC2C3CCC4=CC(=O)C=CC4(C)C3[C@@H](O)C[C@@]21C (some centres undefined) | 26 | 0.73 | -9.27 | 0.8 | 51 | 16.1 | 2 | 0.991 | 118% (inactive) and 56% (inactive) | 73.8% and 82.3% | 1.41 (inactive) | 1 | 1.41 | 0.859 (inactive) | 2.47 | 6780 | 7890
8 | CN1C2CC[C@@H]1CC(OC(=O)[C@H](CO)c1ccccc1)C2 (some centres undefined) | 10 | 1.23 | 0.71 | 1.28 | 89.7 | -13.3 | 2 | 1.46 | 85.7% (inactive) and 75.8% (inactive) | 72.7% and 94.9% | 0.96 (inactive) | 1.11 | 1.07 | 0.837 (inactive) | 0.536 | 10500 | 12600
9 | CN[C@@H]1C(O)[C@@H](O[C@@H]2[C@@H](O)[C@H](O[C@H]3OC(CN)=CC[C@H]3N)[C@@H](N)C[C@H]2N)OC[C@]1(C)O (some centres undefined) | 11.9 | 1.54 | -2.25 | 1.22 | 66.2 | -12 | 2 | 1.05 | 96.3% (inactive) and 41.6% (inactive) | 74.6% and 94.8% | 1.18 (inactive) | 1.02 | 1.2 | 0.967 (inactive) | 4.46 | 11400 | 11800
10 | CC(=O)O[C@H]1C[C@@]2(C)[C@@H](C[C@@H](O)C3[C@]2(C)CC[C@H]2[C@H](C)[C@H](O)CC[C@]32C)/C1=C(/CCC=C(C)C)C(=O)O (some centres undefined) | 8.99 | 1.55 | -0.35 | 1.24 | 12.1 | 11.6 | 2 | 1.1 | 99.6% (inactive) and 102% (inactive) | 71.9% and 91.9% | 1.29 (inactive) | 1.06 | 1.36 | 0.927 (inactive) | 1.7 | 11800 | 12700
11 | O=c1[nH]c(=O)n(C2C[C@@H](O)[C@@H](CO)O2)cc1F (some centres undefined) | -9.47 | 1.23 | -12.2 | 0.97 | 28.2 | 1.59 | 2 | 1.24 | 79.5% (inactive) and 36% (inactive) | 108% | 0.79 (inactive) | 0.79 | 0.62 | 1.13 (inactive) | 1.5 | 4220 | 3730
12 | CC1(C)O[C@@H]2CC3C4CCC5=CC(=O)C=C[C@]5(C)[C@@]4(F)[C@@H](O)C[C@]3(C)[C@]2(C(=O)CO)O1 (some centres undefined) | 7.99 | 0.99 | -3.95 | 1.15 | 85.2 | 20.7 | 2 | 1.19 | 187% (inactive) and 62.4% (inactive) | 64.4% and 84.9% | 1.43 (inactive) | 0.86 | 1.23 | 0.787 (inactive) | 3.14 | 6650 | 8440
13 | C[C@H]1O[C@@H](O[C@H]2[C@@H](O)C[C@H](O[C@H]3[C@@H](O)C[C@H](O[C@H]4CC[C@]5(C)C6C[C@@H](O)[C@]7(C)[C@@H](C8=CC(=O)OC8)CC[C@]7(O)C6CC[C@@H]5C4)O[C@@H]3C)O[C@@H]2C)C[C@H](O)[C@@H]1O (some centres undefined) | 80 | 1.17 | 0 | 0.9 | 88.9 | -3.95 | 1.5 | 1.34 | 1.4% (inactive) and 1.3% (inactive) | 36.1% and 54.9% | 0.68 (inactive) | 1.14 | 0.77 | 0.434 (active) | 2.23 | 193 | 445
14 | C[C@]12C=CC(=O)C=C1CCC1C2C(=O)C[C@@]2(C)C1CC[C@]2(O)C(=O)CO (some centres undefined) | 10.6 | 1.16 | 5.79 | 0.79 | -17.6 | -8.9 | 2 | 1.29 | 71.9% (inactive) and 35.5% (inactive) | 73% and 91% | 1.16 (inactive) | 0.94 | 1.1 | 0.854 (inactive) | 2.55 | 10500 | 12300
15 | C[C@H](CCC(=O)O)[C@H]1CCC2C3C(CC[C@@]21C)[C@@]1(C)CC[C@@H](O)C[C@H]1C[C@@H]3O (some centres undefined) | 20.5 | -0.02 | 3.58 | 1.17 | 66.7 | -4.34 | 2 | 0.256 | 50.6% (inactive) and 45.5% (inactive) | 77.3% and 94.5% | 1.02 (inactive) | 1.05 | 1.08 | 0.898 (inactive) | 1.12 | 11500 | 12900
16 | CC(C)[N+]1(C)C2CC[C@@H]1CC(OC(=O)C(CO)c1ccccc1)C2 (some centres undefined) | 3.73 | 1.48 | -2.72 | 0.9 | 73 | -1.05 | 2 | 0.901 | 88% (inactive) and 61.6% (inactive) | 79% and 98.1% | 0.61 (inactive) | 1.35 | 0.82 | 0.876 (inactive) | 1.18 | 10700 | 12200
17 | C[C@]12CCC3c4ccc(O)cc4CCC3C1CC[C@@H]2O (some centres undefined) | 29.2 | 0.39 | 6.83 | 1.24 | 47.9 | 35.2 | 2 | 0.216 | 84% (inactive) and 56.6% (inactive) | 74.3% and 92.5% | 1.16 (inactive) | 1.32 | 1.53 | 0.991 (inactive) | 1.49 | 11000 | 11100
18 | CC(=O)OCC(=O)[C@@]1(O)CCC2C3CCC4=CC(=O)CC[C@]4(C)C3C(=O)C[C@@]21C (some centres undefined) | -3.61 | 1.04 | -2.34 | 0.91 | 69.7 | -1.1 | 2 | 0.738 | 120% (inactive) and 65.9% (inactive) | 67.1% and 90.7% | 1.08 (inactive) | 1.08 | 1.17 | 0.911 (inactive) | 0.583 | 11400 | 12500
19 | O=C1O[C@@H](CO)[C@H](O)[C@@H](O)[C@@H]1O | -15.4 | 1.29 | 7.61 | 0.98 | 50.7 | -5.06 | 2 | 1.09 | 176% (inactive) and 30.6% (inactive) | 83.8% and 96.7% | 1.05 (inactive) | 0.98 | 1.02 | 0.946 (inactive) | 2.61 | 12000 | 12600
20 | C=C[C@@]1(C)CC(=O)[C@@]2(O)[C@](C)(O1)[C@@H](OC(C)=O)[C@@H](O)C1C(C)(C)CC[C@H](O)[C@@]12C (some centres undefined) | 4.06 | 1.39 | 0.33 | 0.91 | 15.4 | 15.8 | 1 | 1.2 | 150% (inactive) and 45.5% (inactive) | 93.3% and 96.7% | 1 (inactive) | 1.25 | 1.26 | 0.888 (inactive) | 3.59 | 11900 | 13400
21 | CC(=O)OCC(=O)[C@@]1(O)[C@H](OC(C)=O)CC2C3CCC4=CC(=O)C=C[C@]4(C)[C@@]3(F)[C@@H](O)C[C@@]21C (some centres undefined) | -24 | 1.15 | 19.5 | 1.31 | 89.7 | 9.09 | 2.5 | 0.805 | 160% (inactive) and 64.8% (inactive) | 67.1% and 85.5% | 1.19 (inactive) | 0.98 | 1.17 | 0.86 (inactive) | 3.23 | 7630 | 8870
22 | CO/N=C(/C(=O)NC1C(=O)N2C(C(=O)O)=C(COC(N)=O)CSC12)c1ccco1 (centres undefined) | 8.13 | 1.48 | -9.55 | 1.1 | 28.8 | 14.5 | 2 | 1.29 | 180% (inactive) and 36.7% (inactive) | 72.5% and 86.1% | 0.94 (inactive) | 1.04 | 0.97 | 0.899 (inactive) | 3.3 | 11600 | 12900

From PubChem BioAssay
